Test [1] is described as follows: liver-stage malaria parasite growth inhibition, primary screen, cell-based, HepG2, luciferase luminescence, HepG2 viability (AID 624349; in the data active means parasite load remaining mostly below about 12%, no sharp cut-off; inactive means mostly above about 10%;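 further: 100% = mean of DMSO negative control wells on the same plate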). The settings on record: P. berghei liver stage in HepG2, luciferase luminescence, concentration not given here; parasite load remaining: stronger effect = lower value; viability: measured here: HepG2 viability without parasites.
Test [2] can be described thus: Cy5 fluorescence interference with SSB-bound oligo, artefact control for HCV NS3 helicase inhibitor project, biochemical, NIH Clinical Collection, E. coli SSB (AID 743268; call rule not given here).
Test [3] has as its system Hepatitis C virus NS3 helicase. Description: HCV NS3 helicase inhibitors, primary screen, biochemical, fluorescence polarization, NIH Clinical Collection (AID 743270; call rule not given here). The settings on record: NS3 helicase binding to Cy5-dT15 DNA, stronger effect = higher value, concentration not given here.
In test [4] the target is Single-stranded DNA-binding protein (Escherichia coli (strain K12)) (UniProt P0AGE0). Description: E. coli SSB displacement from DNA, counter-screen for HCV NS3 helicase inhibitor project, biochemical, fluorescence polarization, NIH Clinical Collection (AID 743271; in the data active means inhibition above about 28%). The settings on record: stronger effect = higher value, concentration not given here. (In general: The purpose of a counterscreen is to sort out artefacts and off-target activity.)

Test [5] in a line: fluorescence interference in NS3h assay format, artefact control for HCV NS3 helicase inhibitor project, biochemical, NIH Clinical Collection (AID 743272; call rule not given here;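 further: HCV NS3 helicase with a Cy5 labelled single stranded DNA probe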). The settings on record: fluorescence interference counterscreen, stronger effect = lower value.
Test [6] is described as follows: sensitizers of A549 cells to miR-34 induction, primary screen, imaging, A549 dox-inducible miR-34, nuclei and caspase counts (AID 1347080;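 active means compounds whose cell count with miR-34 switched on is under 0.7 times the count with it off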). The note with it: A549 miR-34 inducible, Hoechst nuclei count, 48 h.
In another test the test system is F380Y. Put plainly: modulators of BK channel variants, profiling panel, selectivity assay, cell-based, U2OS BacMam, thallium flux, beta subunits (AID 1259406).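 Further: initial slope of Thallos dye fluorescence rise after thallium is added; log ratio against the mean of 0.3% DMSO vehicle wells on the same plate.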 The note with it: at 30 µM.
The subject of another test is F380Y/beta2Delta. Described as above. The note with it: at 30 µM.
For another test, the system named is R275C. The description is as above. The note with it: at 30 µM.
For a further test, the system named is R275C/beta1. The test is described as above. The note with it: at 30 µM.
The subject of a further test is R275C/beta2Delta. Described as above. The note with it: at 30 µM.
The test system of another test is R275C/Slo1WT/beta2. The test is described as above. The note with it: at 30 µM.
[7] abbreviates: measured here: relative caspase fold change +Dox/-Dox.
Setting [8] is: measured here: total cells with miR-34 induction, stronger effect = lower value.
Setting [9] is: measured here: total cells without miR-34 induction.

SMILES strings stand for the structures. “And” between values parts separate entries of the source, which are not always exact repeats. Equal entries are not always repeated. The source made the active and inactive calls.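 How the source made its calls, unless noted: active means thallium flux through the channel raised or lowered by more than 3 SD from vehicle-only wells, actives on both sides; inactive means the rest.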

A word on the viability: it is the share of living cells, or the viability signal relative to a control. By inhibition is commonly meant the change of the read-out against control, counted positive when it falls. Take `O[C@@H]1CCCC[C@H]1N1CCC(c2ccccc2)CC1`: in [1], the parasite load remaining is 78.7% (inactive) and 101% (inactive). For the same compound, the viability in test [1] is 93.8% and 73%. In addition, the fluorescence ratio in test [2] is 0.98 (inactive); in test [5], 0.91 (inactive). In addition, the inhibition in test [3] is 1.19% (inactive); in test [4], 0.67% (inactive). For the same compound, the fold change in test [6] (stronger effect = lower value) is 0.933 (inactive) and 0.866 (inactive); in [6] (setting [7]), 1.17 and 0.745. Moreover, the cell count in [6] (setting [8]) is 8520 and 8230; in [6] (setting [9]), 9130 and 9500.
With `CN1C(=O)CN=C(c2ccccc2)c2cc(Cl)ccc21`, in test [1], the parasite load remaining is 122% (inactive). In addition, the viability in [1] came out at 81.8%. For the same compound, the values for the fluorescence ratio in test [2] and in test [5] were 1.03 (inactive) and 1.02 (inactive), respectively. The results for the inhibition in test [3] and in test [4] were -1.98% (inactive) and 0.67% (inactive), respectively. The results for the fold change in test [6] (stronger effect = lower value) and in test [6] (setting [7]) were 0.967 (inactive) and 1.74, respectively. Further, the cell count in test [6] (setting [8]) was 9270; in [6] (setting [9]) it was 9590. The log fold change Tl+ flux was 0.00227 (inactive) in the test on F380Y; 0.0204 (inactive) with F380Y/beta2Delta; -0.0487 (inactive) with R275C; -0.07 (inactive) in the test with R275C/beta1; -0.0058 (inactive) in the test with R275C/beta2Delta; 0.0176 (inactive) in the test on R275C/Slo1WT/beta2.
Turning to `C[C@]12CC[C@H]3[C@@H](CCC4=CC(=O)CC[C@@H]43)[C@@H]1CC[C@@H]2O`, the parasite load remaining in test [1] is 113% (inactive) and 109% (inactive). Further, the viability in [1] is 73.7% and 87.5%. For the same compound, the fluorescence ratio was 1 (inactive) in [2] and 0.98 (inactive) in test [5]. The inhibition in test [3] was -4.36% (inactive); in [4], -0.87% (inactive). Besides, the values for the fold change in [6] (stronger effect = lower value) and in test [6] (setting [7]) were 0.927 (inactive) and 1.32, respectively. In addition, the cell count came to 8170 in test [6] (setting [8]) and 8800 in [6] (setting [9]). In addition, the log fold change Tl+ flux with F380Y was 0.0331 (inactive); with F380Y/beta2Delta, 0.0141 (inactive); with R275C, -0.0315 (inactive); with R275C/beta1 it was 0.00735 (inactive); in the test with R275C/beta2Delta, -0.0135 (inactive); with R275C/Slo1WT/beta2 it was -0.0416 (inactive).
Consider `CC12CCC(=O)C=C1CCC1C2CCC2(C)C(O)CCC12` (stereo not given), for which the parasite load remaining in [1] is 38.7% (inactive). Further, the viability in [1] worked out at 100%. For the same compound, the fluorescence ratio in [2] was 0.97 (inactive); in test [5], 1.01 (inactive). Further, the inhibition in [3] was -3.18% (inactive); in test [4] it was -3.53% (inactive). The fold change in [6] (stronger effect = lower value) was 0.96 (inactive); in test [6] (setting [7]) it was 2.43. Moreover, the cell count in test [6] (setting [8]) is 9970; in [6] (setting [9]), 10400. In addition, the log fold change Tl+ flux with F380Y was 0.0199 (inactive); with F380Y/beta2Delta, 0.032 (inactive); in the test with R275C it was 0.011 (inactive); with R275C/beta1 it was 0.00563 (inactive); in the test with R275C/beta2Delta, 0.059 (inactive); with R275C/Slo1WT/beta2, -0.0485 (inactive).
With `C[N+]1(C)CCN(c2ccccc2)CC1`, the parasite load remaining in test [1] is 117% (inactive). In test [1], this compound displayed a viability of 87.7%. Further, the fluorescence ratio is 1.03 (inactive) in test [2] and 1.01 (inactive) in test [5]. For the same compound, the inhibition in test [3] is 6.73% (inactive); in [4] it was 2.21% (inactive). Moreover, the fold change in test [6] (stronger effect = lower value) was 1.02 (inactive) and 0.991 (inactive); in test [6] (setting [7]) it was 1.06 and 1.59. Besides, the cell count was 9770 and 9860 in [6] (setting [8]); 9580 and 9940 in [6] (setting [9]). Also, the log fold change Tl+ flux in the test on F380Y was -0.0112 (inactive); with F380Y/beta2Delta it was -0.0318 (inactive); in the test on R275C, -0.0752 (inactive); in the test on R275C/beta1 it was 0.0101 (inactive); in the test with R275C/beta2Delta it was 0.00724 (inactive); in the test with R275C/Slo1WT/beta2, -0.0166 (inactive).
Turning to `CC1CCC[C@H](O)CCCCCc2cc(O)cc(O)c2C(=O)O1` (stereo not given in full), in test [1], the parasite load remaining was 34.2% (inactive). This compound also displayed a viability in [1] of 64.7%. Also, the fluorescence ratio in test [2] is 1.04 (inactive); in [5], 0.99 (inactive). The inhibition in [3] is 2.77% (inactive); in test [4], 0.67% (inactive). Besides, the log fold change Tl+ flux is 0.0327 (inactive) in the test with F380Y; -0.0124 (inactive) in the test with F380Y/beta2Delta; -0.00393 (inactive) in the test with R275C; 0.141 (active) in the test with R275C/beta1; 0.1 (active) in the test with R275C/beta2Delta; 0.035 (inactive) in the test on R275C/Slo1WT/beta2.
As for `C[C@]12CC[C@H](O)CC1=CC[C@@H]1[C@@H]2CC[C@@]2(C)[C@H]1CC[C@]2(C)O`, the parasite load remaining in [1] is 67.4% (inactive). The viability in test [1] was 70.8%. Also, the results for the fluorescence ratio in test [2] and in test [5] were 1.04 (inactive) and 1.02 (inactive), respectively. The inhibition is -1.19% (inactive) in [3] and -4.72% (inactive) in test [4]. Moreover, the log fold change Tl+ flux with F380Y is 0.0283 (inactive); with F380Y/beta2Delta, 0.0164 (inactive); with R275C, 0.0183 (inactive); in the test on R275C/beta1, 0.0261 (inactive); with R275C/beta2Delta it was -0.00697 (inactive); in the test on R275C/Slo1WT/beta2 it was 0.057 (inactive).
For `c1ccc(Cn2ccnc2)cc1`, in test [1], the parasite load remaining was 66.3% (inactive). The compound further showed a viability in test [1] of 67.7%. In addition, the fluorescence ratio was 0.9 (inactive) in test [2] and 0.88 (inactive) in [5]. Moreover, the inhibition in test [3] was -1.09% (inactive); in [4] it was 1.97% (inactive). Further, the fold change in [6] (stronger effect = lower value) was 1.24 (inactive); in test [6] (setting [7]) it was 0.727. Moreover, the cell count in test [6] (setting [8]) is 8900; in test [6] (setting [9]) it was 7170. For the same compound, the log fold change Tl+ flux in the test on F380Y was 0.0263 (inactive); in the test with F380Y/beta2Delta it was -0.0252 (inactive); in the test with R275C, -0.0227 (inactive); in the test on R275C/beta1 it was -0.0133 (inactive); in the test on R275C/beta2Delta, -0.00773 (inactive); with R275C/Slo1WT/beta2, -0.0321 (inactive).
Regarding `Cc1nnc2n1-c1ccc(Cl)cc1C(c1ccccc1)=NC2`, in test [1], the parasite load remaining was 139% (inactive). Also, in [1], the viability was found to be 72.1%. Also, the fluorescence ratio in test [2] was 1.03 (inactive); in test [5], 0.99 (inactive). Moreover, the results for the inhibition in test [3] and in test [4] were -4.36% (inactive) and -1.64% (inactive), respectively. Further, the fold change in test [6] (stronger effect = lower value) is 1.01 (inactive); in test [6] (setting [7]), 1.21. In addition, the cell count came out at 9000 in test [6] (setting [8]) and 8940 in [6] (setting [9]). For the same compound, the log fold change Tl+ flux is -0.0314 (inactive) in the test with F380Y; -0.00534 (inactive) in the test on F380Y/beta2Delta; 0.0519 (inactive) in the test on R275C; 0.00402 (inactive) in the test on R275C/beta1; 0.0255 (inactive) in the test on R275C/beta2Delta; -0.00622 (inactive) in the test on R275C/Slo1WT/beta2.

These data come from PubChem BioAssay.
